Results on 39 compounds are retold here after PubChem BioAssay (NCI).

Structures are written as SMILES. This is part of a sample that, as a whole, favours compounds with a hit. Of some 83,000 tested, about 20% had one in any assay.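 Step 1: grow cells in 96-well plates. Step 2: add test compound at a single concentration. Step 3: incubate 48 h. Step 4: record percent growth.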 Activity calls are given as the source filed them. Rule for the calls: active = growth percent below 10; inactive = the rest.

One experiment has as its system NCI-H226 lung. Nature of the experiment: NCI-60 one-dose screen, 48 h (100 = growth as untreated, 0 = no growth, -100 = all killed). The note with it: 10 µM unless noted.
For the compound `CCOC(=O)c1ccc(N(CCC(=O)O)C(C)=O)cc1`, the growth is 102% (inactive).
Same read-out and setting: under `Nc1c(C(=O)Nc2cccc(Cl)c2)sc2ncc(Br)cc12` stands 83.5% (inactive); under `CSC(=S)N/N=C(\C)c1ccccn1`, 5.78% (active); under `CC(=O)O[C@H]1[C@H](CC#CC#CC[C@@H]2C[C@]3(C)[C@H]4CC=C5[C@H]6[C@@H](C)[C@H](C)CC[C@]6(C(=O)NCCCCCCCCN)CC[C@@]5(C)[C@]4(C)CC[C@H]3C(C)(C)[C@H]2OC(C)=O)C[C@]2(C)[C@H]3CC=C4[C@H]5[C@@H](C)[C@H](C)CC[C@]5(C(=O)NCCCCCCCCN)CC[C@@]4(C)[C@]3(C)CC[C@H]2C1(C)C`, -83.5% (active).
Still for that read-out and setting: under `CC(C)COC(=O)NC(C)(C)C` stands 104% (inactive); under `CCC(=O)NC(O)C(Cl)(Cl)C(C)Cl` (stereo not drawn), 95.7% (inactive).
Still for that read-out and setting: with `C#CCNC(=S)N/N=C(\C)c1ccccn1` the figure was 5% (active); with `COc1ccc(-c2nnc(SCC(=O)Nc3ccc(C(=O)/C=C/c4ccc(Cl)cc4)cc3)n2-c2ccccc2)cc1`, 103% (inactive); with `CC1CCN(Cc2ccc(NC(=O)c3cc4ccc5cccnc5c4[nH]3)cc2)CC1`, 43% (inactive).
With `CC(C)N1CCN(c2ccncc2S(=O)(=O)N2CCN(C)CC2)CC1`, the growth was 89.7% (inactive).
For `O=C(/C=C/c1ccccc1)n1c(-c2ccccc2)nc2ccccc21`, the growth was 101% (inactive).
Regarding `COC1CC(N)C2OC(c3ccccc3)OCC2O1` (stereo not drawn), the growth was 104% (inactive).
The same measure, in the same setting: under `COc1cccc(NC(=O)[C@H](C(C)C)n2c(=O)[nH]c3ccccc3c2=O)c1` stands 92.4% (inactive); under `COc1ccc(-c2cnc3ccnn3c2-c2cc(OC)c(OC)c(OC)c2)cc1`, 65.5% (inactive); under `COc1cc2cc(C(=O)Nc3ccccc3)c(N)nc2cc1OC`, 65.2% (inactive).
Take `O=C(C=P(c1ccccc1)(c1ccccc1)c1ccccc1)CCl`: the growth is -70.7% (active).
Same read-out and setting: under `CCCCCCCCCCCCCCCCS(=O)(=O)Nc1cc(C(=O)NN)cc(C(=O)NN)c1` stands 73.1% (inactive); under `COS(=O)(=O)CCN(CCOS(C)(=O)=O)S(C)(=O)=O`, 100% (inactive); under `CCn1c(CN2CCN(Cc3ccccc3)CC2)nc2cc(NC(=O)c3cccs3)ccc21`, -35.5% (active).
On the same count and under the same terms, under `CC(=O)c1ccc(-n2c(-c3cc(-c4ccsc4)n[nH]3)n[nH]c2=S)cc1` stands 99.6% (inactive); under `CCN(CC)Cc1cc(Nc2ccnc3cc(Cl)ccc23)cc(-c2ccc(Cl)cc2)c1O`, 17.6% (inactive); under `O=C(NCC(c1ccsc1)N1CCCCCC1)c1ccc(C(F)(F)F)cc1` (stereo not drawn), 91.9% (inactive).
The same measure, in the same setting: under `COc1cc(NC(C)CCCN)c2ncccc2c1Oc1ccc(Cl)cc1` (stereo not drawn) stands 75% (inactive); under `O=C(c1ccccc1)N(CCCCl)C(=O)N(CCCCl)C(=O)c1ccccc1`, 94.9% (inactive).
Regarding `COc1ccc(C2=CC(c3ccc(OC)cc3Br)N3C=CSC3=N2)cc1` (stereo not drawn), the growth was 66.6% (inactive).
Same read-out and setting: under `CC(=O)c1nn(-c2ccccc2)/c(=N\N=C\c2coc3ccc(F)cc3c2=O)s1` stands 86% (inactive); under `O=C(c1ccc(C(F)(F)F)c(Cl)c1)N(Cc1ccc(Cl)cc1)c1ccc(-c2cc(C(F)(F)F)[nH]n2)c(O)c1`, -5.3% (active).
Still for that read-out and setting: with `C/C(=N\OC(=O)Nc1cccc(Cl)c1)c1ccccc1` the figure was 92.1% (inactive); with `C/C(=C\C(=N\N=C(N)N)c1ccc(Cl)cc1)c1ccc(Cl)cc1`, -69.6% (active); with `O=C(NO)c1ccc(NCc2csc3ccccc23)cc1`, 64.8% (inactive).
Consider `C#CC[C@@H]1C[C@]2(C)[C@H]3CC=C4[C@H]5CC(C)(C)CC[C@]5(C(=O)NCCCCN)CC[C@@]4(C)[C@]3(C)CC[C@H]2C(C)(C)[C@H]1OC(C)=O`, for which the growth was 90.3% (inactive).
Turning to `Oc1ccc(Cl)cc1-c1cc(-c2ccccc2Cl)[nH]n1`, the growth was 81.8% (inactive).
Still for that read-out and setting: under `CC1C2CCC(C2)C1COCCOCCO` (stereo not drawn) stands 104% (inactive); under `O=C1C(Cl)=C(N/N=c2/[nH][nH]/c(=N/NC3=C(Cl)C(=O)c4ccccc4C3=O)c3ccccc23)C(=O)c2ccccc21`, 74.8% (inactive); under `COc1ccc(/C=c2\c(=O)n(-c3ccccc3)c3nn4c(n23)=NNC42CCCCC2)cc1`, 75.8% (inactive).
On the same count and under the same terms, with `CCNC(=S)N(Cc1ccccc1)Cc1ccccc1` the figure was 114% (inactive); with `N#CC1=C(N)Oc2nc[nH]c(=O)c2C1c1cccs1` (stereo not drawn), 89% (inactive); with `CCN(C(=O)Nc1cccc2ccccc12)c1ccccc1`, 98.1% (inactive).
Same read-out and setting: with `COc1ccc(-c2nc(-c3cc(OC)cc(OC)c3)[nH]c2-c2ccc(OC)cc2)cc1` the figure was 48.7% (inactive).

A further experiment concerns NCI-H322M lung. The description is as above. The following applies: 10 µM unless noted.
As for `CCOC(=O)c1ccc(N(CCC(=O)O)C(C)=O)cc1`, the growth is 92.1% (inactive).
With `Nc1c(C(=O)Nc2cccc(Cl)c2)sc2ncc(Br)cc12`, the growth was 59.4% (inactive).
Same read-out and setting: under `CSC(=S)N/N=C(\C)c1ccccn1` stands 8.08% (active); under `CC(=O)O[C@H]1[C@H](CC#CC#CC[C@@H]2C[C@]3(C)[C@H]4CC=C5[C@H]6[C@@H](C)[C@H](C)CC[C@]6(C(=O)NCCCCCCCCN)CC[C@@]5(C)[C@]4(C)CC[C@H]3C(C)(C)[C@H]2OC(C)=O)C[C@]2(C)[C@H]3CC=C4[C@H]5[C@@H](C)[C@H](C)CC[C@]5(C(=O)NCCCCCCCCN)CC[C@@]4(C)[C@]3(C)CC[C@H]2C1(C)C`, 106% (inactive).
For `CC(C)COC(=O)NC(C)(C)C`, the growth was 100% (inactive).
For `CCC(=O)NC(O)C(Cl)(Cl)C(C)Cl` (stereo not drawn), the growth is 99.6% (inactive).
For `C#CCNC(=S)N/N=C(\C)c1ccccn1`, the growth was -4.06% (active).
Same read-out and setting: under `COc1ccc(-c2nnc(SCC(=O)Nc3ccc(C(=O)/C=C/c4ccc(Cl)cc4)cc3)n2-c2ccccc2)cc1` stands 118% (inactive); under `CC1CCN(Cc2ccc(NC(=O)c3cc4ccc5cccnc5c4[nH]3)cc2)CC1`, 49.2% (inactive).
Consider `CC(C)N1CCN(c2ccncc2S(=O)(=O)N2CCN(C)CC2)CC1`, for which the growth is 123% (inactive).
Turning to `O=C(/C=C/c1ccccc1)n1c(-c2ccccc2)nc2ccccc21`, the growth is 108% (inactive).
Still for that read-out and setting: under `COC1CC(N)C2OC(c3ccccc3)OCC2O1` (stereo not drawn) stands 107% (inactive); under `COc1cccc(NC(=O)[C@H](C(C)C)n2c(=O)[nH]c3ccccc3c2=O)c1`, 117% (inactive).
Still for that read-out and setting: under `COc1ccc(-c2cnc3ccnn3c2-c2cc(OC)c(OC)c(OC)c2)cc1` stands 55.8% (inactive); under `COc1cc2cc(C(=O)Nc3ccccc3)c(N)nc2cc1OC`, 44.1% (inactive); under `O=C(C=P(c1ccccc1)(c1ccccc1)c1ccccc1)CCl`, 10.3% (inactive).
On the same count and under the same terms, with `CCCCCCCCCCCCCCCCS(=O)(=O)Nc1cc(C(=O)NN)cc(C(=O)NN)c1` the figure was 56.9% (inactive); with `COS(=O)(=O)CCN(CCOS(C)(=O)=O)S(C)(=O)=O`, 108% (inactive); with `CCn1c(CN2CCN(Cc3ccccc3)CC2)nc2cc(NC(=O)c3cccs3)ccc21`, -69% (active).
With `CC(=O)c1ccc(-n2c(-c3cc(-c4ccsc4)n[nH]3)n[nH]c2=S)cc1`, the growth is 101% (inactive).
Consider `CCN(CC)Cc1cc(Nc2ccnc3cc(Cl)ccc23)cc(-c2ccc(Cl)cc2)c1O`, for which the growth is 5.72% (active).
Same read-out and setting: under `O=C(NCC(c1ccsc1)N1CCCCCC1)c1ccc(C(F)(F)F)cc1` (stereo not drawn) stands 99.9% (inactive); under `COc1cc(NC(C)CCCN)c2ncccc2c1Oc1ccc(Cl)cc1` (stereo not drawn), 64.5% (inactive).
Same read-out and setting: under `O=C(c1ccccc1)N(CCCCl)C(=O)N(CCCCl)C(=O)c1ccccc1` stands 92.9% (inactive); under `COc1ccc(C2=CC(c3ccc(OC)cc3Br)N3C=CSC3=N2)cc1` (stereo not drawn), 72.8% (inactive); under `CC(=O)c1nn(-c2ccccc2)/c(=N\N=C\c2coc3ccc(F)cc3c2=O)s1`, 104% (inactive).
Consider `O=C(c1ccc(C(F)(F)F)c(Cl)c1)N(Cc1ccc(Cl)cc1)c1ccc(-c2cc(C(F)(F)F)[nH]n2)c(O)c1`, for which the growth was 14.4% (inactive).
`C/C(=N\OC(=O)Nc1cccc(Cl)c1)c1ccccc1`: the growth is 97.6% (inactive).
On to `C/C(=C\C(=N\N=C(N)N)c1ccc(Cl)cc1)c1ccc(Cl)cc1`, for which the growth is -36% (active).
Still for that read-out and setting: under `O=C(NO)c1ccc(NCc2csc3ccccc23)cc1` stands 85.7% (inactive); under `C#CC[C@@H]1C[C@]2(C)[C@H]3CC=C4[C@H]5CC(C)(C)CC[C@]5(C(=O)NCCCCN)CC[C@@]4(C)[C@]3(C)CC[C@H]2C(C)(C)[C@H]1OC(C)=O`, 36% (inactive).
The same measure, in the same setting: with `Oc1ccc(Cl)cc1-c1cc(-c2ccccc2Cl)[nH]n1` the figure was 65.1% (inactive).
`CC1C2CCC(C2)C1COCCOCCO` (stereo not drawn): the growth is 109% (inactive).
`O=C1C(Cl)=C(N/N=c2/[nH][nH]/c(=N/NC3=C(Cl)C(=O)c4ccccc4C3=O)c3ccccc23)C(=O)c2ccccc21`: the growth was 58.4% (inactive).
Regarding `COc1ccc(/C=c2\c(=O)n(-c3ccccc3)c3nn4c(n23)=NNC42CCCCC2)cc1`, the growth was 96.3% (inactive).
On the same count and under the same terms, with `CCNC(=S)N(Cc1ccccc1)Cc1ccccc1` the figure was 104% (inactive); with `N#CC1=C(N)Oc2nc[nH]c(=O)c2C1c1cccs1` (stereo not drawn), 105% (inactive).
On the same count and under the same terms, with `CCN(C(=O)Nc1cccc2ccccc12)c1ccccc1` the figure was 102% (inactive).
As for `COc1ccc(-c2nc(-c3cc(OC)cc(OC)c3)[nH]c2-c2ccc(OC)cc2)cc1`, the growth is 60.6% (inactive).
